Several values for one entry are separate records, joined by “and”; a condition that tells them apart may be missing. Equal entries are not always repeated. Inconclusive results are not listed. Activity calls are given as the source filed them. The call rests on the fitted dose curve; in most records, active means well fitted curve in the direction sought with a large enough effect; inconclusive means small, poorly fitted or top-dose-only effect, or another doubt; inactive means no such curve, though single readings can be large; an effect the other way counts as inactive or inconclusive.
Columns and labels:
MCC-26 = test: qHTS assay to identify novel small-molecules to repurpose for Merkel cell carcinoma treatment (AID 1296009); details: MCC and control cell lines, CellTiter-Glo viability, 72 h; series mostly up to 46 µM; further: nearly all actives have a fitted effect of over 60% in size
Summary of the method: (§1)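 CellTiter-Glo luminescence after 72 hr compound exposure at 37 degree celsius gave cell viability. Libraries NPC and MIPE were run as 8- and 11-point dose responses; RLUs normalized to DMSO (negative) and no-cell (cytotoxicity) controls.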

MKL-1 = test: as above; details: MCC and control cell lines, CellTiter-Glo viability, 72 h; series mostly up to 46 µM
Summary of the method: as §1

MKL-2 = test: as above; details: MCC and control cell lines, CellTiter-Glo viability, 72 h; series mostly up to 46 µM
Summary of the method: as §1

NIH3T3 = test: as above; details: MCC and control cell lines, CellTiter-Glo viability, 72 h; at 44.8 µM (top of the series) unless noted
Summary of the method: as §1

UISO = test: as above; details: MCC and control cell lines, CellTiter-Glo viability, 72 h; series mostly up to 46 µM
Summary of the method: as §1

WaGa = test: as above; details: MCC and control cell lines, CellTiter-Glo viability, 72 h; series mostly up to 46 µM
Summary of the method: as §1

C33A = test: Primary qHTS to identify gynecologic anti-cancer compounds using libraries of approved drugs and bioactive compounds (AID 1345084); details: Gynecologic cancer cell panel viability, ATPlite luminescence, 48 h; series mostly up to 57.5 µM; further: nearly all actives have a fitted effect of over 55% in size
Summary of the method: (§2)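 In this quantitative HTS, cell killing is estimated from loss of ATP-dependent luciferase light. Cells see five compound concentrations over a 48 h exposure.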

CAOV3 = test: as above; details: Gynecologic cancer cell panel viability, ATPlite luminescence, 48 h; series mostly up to 57.5 µM
Summary of the method: as §2

CASKI = test: as above; details: Gynecologic cancer cell panel viability, ATPlite luminescence, 48 h; series mostly up to 57.5 µM
Summary of the method: as §2

Es-2 = test: as above; details: Gynecologic cancer cell panel viability, ATPlite luminescence, 48 h; series mostly up to 57.5 µM
Summary of the method: as §2

HeLa = test: as above; details: Gynecologic cancer cell panel viability, ATPlite luminescence, 48 h; series mostly up to 57.5 µM
Summary of the method: as §2

Hek293T = test: as above; details: Gynecologic cancer cell panel viability, ATPlite luminescence, 48 h, control line for the selectivity index; series mostly up to 57.5 µM
Summary of the method: as §2

JEG-3 = test: as above; details: Gynecologic cancer cell panel viability, ATPlite luminescence, 48 h; series mostly up to 57.5 µM
Summary of the method: as §2

OV90 = test: as above; details: Gynecologic cancer cell panel viability, ATPlite luminescence, 48 h; series mostly up to 57.5 µM
Summary of the method: as §2

PA-1 = test: as above; details: Gynecologic cancer cell panel viability, ATPlite luminescence, 48 h; series mostly up to 57.5 µM
Summary of the method: as §2

SKOV3 = test: as above; details: Gynecologic cancer cell panel viability, ATPlite luminescence, 48 h; series mostly up to 57.5 µM
Summary of the method: as §2

Tov-21-G = test: as above; details: Gynecologic cancer cell panel viability, ATPlite luminescence, 48 h; series mostly up to 57.5 µM
Summary of the method: as §2

Tov112D = test: as above; details: Gynecologic cancer cell panel viability, ATPlite luminescence, 48 h; series mostly up to 57.5 µM
Summary of the method: as §2

[1] = Drug repurposing screens with cells derived from glioblastoma tumor samples (AID 1345199); details: GBM patient neurospheres viability, ATP luminescence, 48 h; further: nearly all actives have a fitted effect of over 40% in size
Summary of the method: (§3)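 Primary testing used CD133+ neurospheres from four GBM patients, seven concentrations, 48 h exposure and ATP-based viability; confirmation added three slower-growing patient lines.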

astro = test: as above; details: viability, ATP luminescence, 48 h; series mostly up to 45.9 µM
Summary of the method: as §3

[2] = at 45.9 µM (top of the series), tumour line B
[3] = at 45.9 µM (top of the series), tumour line D
[4] = at 46 µM (top of the series), tumour line A
[5] = at 46.1 µM (top of the series), tumour line C
On the % scale 0 is the no-effect control and ±100 the full control effect.

CC(=O)NC(C)c1ccc(Oc2ccc(OC(C)C)cc2)cc1 (stereo not drawn)
inactive: Potency (MCC-26) | Potency (MKL-1)

CCn1cc(C(=O)O)c(=O)c2cc(F)c(N3CCNC(C)C3)c(F)c21 (stereo not drawn)
inactive: Potency (MCC-26) | Potency (MKL-1) | Potency (MKL-2) | outcome (NIH3T3) | Potency (UISO) | Potency (WaGa) | Potency (C33A) | Potency (CAOV3) | Potency (CASKI) | Potency (Es-2) | Potency (HeLa) | Potency (Hek293T) | Potency (JEG-3) | Potency (OV90) | Potency (PA-1) | Potency (SKOV3) | Potency (Tov-21-G) | Potency (Tov112D) | activity, negative = cell killing [1, 2] -18.8% and -6.47% | activity, negative = cell killing [1, 3] -1.92% and -11.9% | activity, negative = cell killing [1, 4] -14% and -29.8% | activity, negative = cell killing [1, 5] -19.8% and -7.41% | Potency (astro)

Cc1cc2c(F)c(Oc3ncnn4cc(OC[C@@H](C)O)c(C)c34)ccc2[nH]1
inactive: Potency (MCC-26) | Potency (MKL-1)

CCN(CC)CCCC(C)Nc1nc(C)cc(Nc2ccc3nc(C)cc(N)c3c2)n1 (stereo not drawn)
inactive: Potency (MCC-26) | Potency (MKL-1) | Potency (MKL-2) | outcome (NIH3T3) | Potency (UISO) | Potency (WaGa)

CCCCNc1cc(C(=O)O)cc(S(N)(=O)=O)c1Oc1ccccc1
inactive: Potency (MCC-26) | Potency (MKL-1) | Potency (MKL-2) | outcome (NIH3T3) | Potency (UISO) | Potency (WaGa) | Potency (C33A) | Potency (CAOV3) | Potency (CASKI) | Potency (Es-2) | Potency (HeLa) | Potency (JEG-3) | Potency (OV90) | Potency (PA-1) | Potency (SKOV3) | Potency (Tov-21-G) | Potency (Tov112D) | activity, negative = cell killing ([1]; at 21.2 µM (top of the series), tumour line D) -6.33% | activity, negative = cell killing ([1]; at 21.3 µM (top of the series), tumour line A) -23.2% | Potency (astro)

O=c1ncn2nc(Sc3ccc(F)cc3F)ccc2c1-c1c(Cl)cccc1Cl
inactive: Potency (MCC-26) | Potency (MKL-1) | Potency (MKL-2)

C1COC(NC(C2CC2)C2CC2)=N1
inactive: Potency (MCC-26) | Potency (MKL-1) | Potency (MKL-2) | outcome (NIH3T3) | Potency (UISO) | Potency (WaGa) | Potency (C33A) | Potency (CAOV3) | Potency (CASKI) | Potency (Es-2) | Potency (HeLa) | Potency (Hek293T) | Potency (JEG-3) | Potency (OV90) | Potency (PA-1) | Potency (SKOV3) | Potency (Tov-21-G) | Potency (Tov112D) | activity, negative = cell killing [1, 2] -27.8% | activity, negative = cell killing [1, 5] -23.7% | Potency (astro)

CC(C[N+](C)(C)C)OC(N)=O (stereo not drawn)
inactive: Potency (MCC-26) | Potency (MKL-1) | Potency (MKL-2) | outcome (NIH3T3) | Potency (UISO) | Potency (WaGa) | Potency (C33A) | Potency (CAOV3) | Potency (CASKI) | Potency (Es-2) | Potency (HeLa) | Potency (Hek293T) | Potency (JEG-3) | Potency (OV90) | Potency (PA-1) | Potency (SKOV3) | Potency (Tov-21-G) | Potency (Tov112D) | activity, negative = cell killing [1, 2] -0.814% | activity, negative = cell killing [1, 3] 5.66% | activity, negative = cell killing [1, 4] -20.4% | activity, negative = cell killing [1, 5] 5.23% | Potency (astro)

COc1ccc2c3n(c(=NC(=O)c4cccnc4)nc2c1OC)CCN3
inactive: Potency (MCC-26) | Potency (MKL-1) | Potency (MKL-2)

— PubChem BioAssay (NCATS)
